Bioassay records deposited in PubChem by National Center for Advancing Translational Sciences (NCATS).
HCV inh = HCV inhibition; 340,000 compounds, 3.4% hits; AID 651820; Potency, µM (top dose mostly 41.8 µM), for inactives: top-dose activity change, negative = inhibition, actives largely listed as inhibitors; Huh7.5.1 HCVcc-Cre infection, luciferase reporter, 44 h; also: potency is read from the fitted curve at half-maximal effect; % is scaled to controls: 0 for no effect and ±100 for the full control effect
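Infectious HCV cell culture screen: compound-treated cells (1,000/well, pre-plated 4 h) are infected with HCVcc-Cre at roughly 0.5 moi and grown 44 h. Infection is quantified by luciferase signal after 15 min substrate incubation at room temperature.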
HCMV inh = blocks human cytomegalovirus replication; HFF cells, HCMV-luciferase reporter, 72 h; stronger effect = lower value; activity change, negative = inhibition, % at 57.5 µM; 410,000 compounds, 4.5% hits; AID 1259415; in the data active = activity change below about -60%; inconclusive = no clear call, values can overlap the other calls; inactive = above about -39%; also: % is scaled to controls: 0 for no effect and ±100 for the full control effect
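Human foreskin fibroblasts infected with luciferase-reporter HCMV at MOI 1 PFU/cell, compounds at two doses. Luciferase measured 72 h post infection; normalized to buffer-only basal and Salinomycin (10uM) controls.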
Pf growth 96h = P. falciparum growth inhibition at 96 hours; AID 504834; Potency, µM (doses to about 28.7 µM), without a hit: top-dose activity change, negative = inhibition, hits mostly inhibitors; P. falciparum luciferase reporter growth, 96 h; 320,000 compounds, 6.9% hits; also: potency is read from the fitted curve at half-maximal effect; % is scaled to controls: 0 for no effect and ±100 for the full control effect
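96 h incubation, 37 C, 5% CO2, of luciferase-reporter P. falciparum-infected RBCs (2% hematocrit, 0.05% parasitemia final) with test compounds; endpoint luminescence.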
Pf growth 48h = P. falciparum growth inhibition at 48 hours (one generation) | P. falciparum luciferase growth in erythrocytes, 48 h | Potency, µM (top dose mostly 28.7 µM), for the others: at the top dose activity change, negative = inhibition, hits mostly inhibitors | 310,000 compounds, 5.9% hits | AID 504832; also: potency is read from the fitted curve at half-maximal effect; % is scaled to controls: 0 for no effect and ±100 for the full control effect
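Here the parasites carry a stable luciferase gene and grow inside erythrocytes in Albumax-based RPMI medium with compound for one erythrocytic cycle. Activity is scored as loss of luminescent signal.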
SARS PLP yeast = blocks SARS-CoV papain-like protease in a yeast assay; 330,000 compounds, 0.19% hits; S. cerevisiae expressing SARS-CoV PLpro, growth rescue; Potency, µM (doses to about 32.9 µM), inactives show at the top dose activity, positive = growth rescue, actives largely listed as activators; calls by dose curve; also: potency is read from the fitted curve at half-maximal effect; 0% is about no effect; nearly all actives have a fitted effect of over 55% in size
Sm TGR block = S. mansoni TGR enzyme inhibition; Q962Y6; purified TGR, DTNB reduction, TNB absorbance 405 nm; Potency, µM (highest dose often 114 µM), for inactives: at the highest dose activity change, negative = inhibition, hits mostly inhibitors; 360,000 compounds, 3% hits; AID 485364; also: potency is read from the fitted curve at half-maximal effect; % is scaled to controls: 0 for no effect and ±100 for the full control effect; nearly all actives have a fitted effect of over 60% in size
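TGR 20 nM + NADPH 100 uM (dispensed conc.), cpd preinc 15 min RT; start with NADPH (500 uM addition) then DTNB (15 mM addition). Kinetic TNB absorbance, 405 nm filter. Four-parameter Hill fit across titration.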
Active calls of the source: *; ? = inconclusive; / = not tested or not shown; ! = a repeat was not active; [ ] = remark or other dose. An excerpt weighted towards active compounds, which were near 15% of everything screened. Unless noted, calls follow the shape of the dose curve; as a rule, active = well fitted curve in the direction sought with a large enough effect; inconclusive = small, poorly fitted or top-dose-only effect, or another doubt; inactive = no such curve, though single readings can be large; an effect the other way counts as inactive or inconclusive.

SMILES	HCV inh	HCMV inh	Pf growth 96h	Pf growth 48h	SARS PLP yeast	Sm TGR block
CNC(=S)Nc1cc2oc3ccccc3c2cc1OC	11.2µM*	-12.5	39.6%	28.2%	0.2%	-23.2%
CC(C)Cn1c(N)c(C(=O)CSc2nnc(-c3ccco3)n2C)c(=O)n(C)c1=O	15.7%	-27.6	1.31µM*	5.22µM*	-0.3%	-23.3%
Cc1cc(CNC(=O)c2ccc3nc(Cc4ccccc4F)oc3c2)nn1C	-0.5%	100.2	2.08µM*	14.3%	10.0%	-1.2%
CCCCC(CCC(=O)O)(C(=O)OCC)c1csc(Nc2ccc(OCC)cc2)n1 (centres undefined)	1.1%	-30.4	?	-26.9%	-0.8%	50.1µM*
O=C(Nc1ccc(Oc2ncnc3cc(Cl)ccc23)nc1)c1ccc(F)cc1	-5.2%	/	27.5%	25.2%	-0.3%	12.2%
COc1ccc(C(=O)N/N=C(/C)c2cccc(NC(=O)c3ccccc3F)c2)cc1	?	14.9	?	28.6%	1.5%	6.9%
CCCCCN1CC(=O)N2C(C)c3[nH]c4ccccc4c3C[C@H]2C1=O (some centres undefined)	5.6%	-26.1	-19.3%	-14.4%	-2.4%	18.4%
COc1ccc(N=C2S/C(=C\c3ccc(OC(C)C(=O)O)c(OC)c3)C(=O)N2CCc2c[nH]c3ccccc23)cc1 (centres undefined)	?	-28.7	1.65µM*	?	0.4%	0.0%
CC1=Nc2ccccc2/C1=C\c1nc(-c2ccccc2)oc1O	?	18.3	-16.1%	/	-30.4%	?
Cc1ccc2c(c1)C1(C(=O)N2)N2CCCC2C(C(=O)c2ccc3ccccc3c2)C12C(=O)Nc1ccccc12 (centres undefined)	-25.2%	-9.4	/	/	0.2%	-12.3%
Cc1cc(C(=O)CSc2nc(N)cc(=O)[nH]2)ccc1F	-16.2%	-23.0	?	11.4%	-1.8%	8.4%
Cc1ccc(OCC(=O)O/N=C(\N)Cc2ccc([N+](=O)[O-])cc2)cc1C	3.7%	-11.6	17.6%	?	-3.6%	-2.4%
Cc1ccc(C)c(NC(=S)NC(NC(=O)Cc2ccccc2)C(Cl)(Cl)Cl)c1 (centres undefined)	?	?	/	?	-2.2%	-14.1%
CCOC(=O)c1ccccc1NC(=O)c1sc2nc3n(c(=O)c2c1C)CCCC3	/	24.5	/	/	/	44.7µM*
CCN1CCCC1CNc1ncnc2c1[nH]c1ccc(Cl)cc12 (centres undefined)	?	17.6	1.47µM*	0.657µM*	-9.7%	6.5%
Cc1cccc(C)c1NC(=O)c1nc(S(=O)(=O)Cc2ccccc2)ncc1Cl	?	-100.1*	?	24.9%	-10.2%	12.6µM*
COCC(C)NC(=O)/C(=C/c1ccccc1)c1ccccc1 (centres undefined)	0.8%	-10.1	?	17.8%[5.75 µM]	-0.5%	-2.1%
O=C(NCc1ccccc1)/C(=C\c1cccc([N+](=O)[O-])c1)NC(=O)c1ccco1	/	-17.4	/	/	/	/
COCCn1c(N2CCN(c3ccccc3)CC2)nc2c1c(=O)n(C)c(=O)n2C	?	-21.8	37.4%	-2.5%	-0.2%	0.0%
COc1ccc(C2CC(c3c(O)n(CCc4ccccc4)c(=O)[nH]c3=O)=NN2)cc1OC (centres undefined)	17.8%	-18.3	-12.7%	0.0%	-0.2%	7.8%
O=C(c1ccco1)N1CCN(C(=O)c2cccc3c2C(=O)N(C2CCCCC2)C3)CC1	-9.0%	-32.6	/	18.8%	6.2%	50.1µM*
Cn1c(=O)c2c(nc(NCCNC(=O)c3ccco3)n2Cc2ccccc2)n(C)c1=O	?	-5.2	-1.3%	-18.8%	0.3%	-2.9%
O=C(C1=C[C@H](C2CCCCC2)C[C@H](OCc2ccc(CO)cc2)O1)N1CCOCC1	4.6%	?	?	-6.7%	-0.2%	-1.7%
COc1ccc(CN(C)C(=O)Cn2cnc3c(SC)nc(N)nc32)cc1OC	4.47µM*	-24.3	/	/	-6.0%	/
COc1cc(OC)cc(-c2c(C#Cc3ccsc3)c3cc(-c4cc(F)cc(F)c4)ccc3n2C)c1	-11.8%	-30.9	/	/	-2.6%	/
SMILES	HCV inh	HCMV inh	Pf growth 96h	Pf growth 48h	SARS PLP yeast	Sm TGR block
COc1ccc(NC(=O)c2sc3nc4c(c(-c5ccc(OC)cc5)c3c2N)C(=O)CC(C)(C)C4)cc1	/	-25.9	/	/	/	-0.6%
Cc1cc(NC(=O)CN2C(=O)CC(c3ccco3)Sc3ccccc32)no1 (centres undefined)	35.5µM*	/	11.7µM*	?	21.9%	15.8µM*
CCC(Sc1nc2ccsc2c(=O)n1Cc1ccc(C(=O)O)cc1)C(=O)Nc1cc(Cl)ccc1C (centres undefined)	/	-94.6*	/	/	/	/
S=C(NCCOCCOCCNC(=S)Nc1ccccc1)Nc1ccccc1	-2.2%	-13.9	-1.1%	6.57µM*	-1.3%	-35.8%
CN1CCN(CC(=O)N2c3ccccc3C(=O)Nc3cccnc32)CC1	2.3%[8.37 µM]	/	15.1µM*!	-0.8%	-4.2%	-7.9%
COc1ccc(COC(=O)Nc2cc3c(C(F)(F)F)nn(C)c3s2)cc1	?	-21.9	31.9%	?	-7.8%	4.0%
COC(=O)c1ccccc1NC(=O)CSc1nc2ccsc2c(=O)n1CCC(C)C	/	28.9	/	/	/	9.9%
COc1ccc(C2CC(=O)Oc3c(C(CCN4CCOCC4)c4cc(OC)c(OC)c(OC)c4)c(OC)cc(OC)c32)cc1 (centres undefined)	-9.3%	8.6	?	9.28µM*	0.2%	-16.7%
Cc1ccccc1OCCC(=O)Nc1ccc(S(=O)(=O)N2CCCC2)cc1	/	19.8	/	/	/	/
CCn1c(Cn2nnc(-c3ccccc3)n2)nnc1SCC(=O)Nc1cccc(C(C)=O)c1	35.5µM*	-11.6	-5.5%	/	1.6%	-11.8%[11.4 µM]
COc1ccc(NC(=O)CSCC(=O)N2CCN(C(=O)c3ccco3)CC2)cc1	4.5%	-5.3	?	-10.2%	0.0%	-9.5%
Clc1cccc(Cl)c1CNCCCSc1ncccn1	-1.2%	17.9	-27.1%	-11.0%	-1.1%	6.9%
CC(=O)c1c(C)[nH]c(C(=O)Nc2ccc(C)c(S(=O)(=O)Nc3ccc(C)cc3C)c2)c1C	25.1µM*	0.5	?	13.1µM*	-1.8%	-13.4%
Cc1ccc(C(C(=O)NC2CCCCC2)N(Cc2ccccc2)C(=O)Cc2c[nH]c3ccccc23)o1 (centres undefined)	?	-6.6	?	?	-16.9%	-9.0%
O=C(Nc1ccc(CN2CCOCC2)cc1)c1ccc(-c2cc(Cl)ccc2Cl)o1	?	?	?	1.85µM*	-4.5%	32.8%
O=C(CNS(=O)(=O)c1ccc(Br)cc1)Nc1ccc2c(c1)OCCO2	-0.3%	15.3	-4.9%	7.1%	-5.6%	0.1%
CCOC(=O)c1ccccc1NC(=O)CSc1cc(C)[nH]c(=O)n1	/	3.8	/	/	/	0.4%
O=[N+]([O-])c1cccnc1Oc1ccc(C2SCCS2)cc1	1.5%	-29.9	10.4µM*	4.65µM*	0.5%	12.5%
NC(=O)C1CC(=O)N(Cc2ccc3c(c2)OCO3)C(=Nc2ccccc2)S1 (centres undefined)	12.0%	?	14.7µM*	-19.8%	-3.3%	-13.3%
CCOC(=O)CNC(=O)c1cc(C)oc1C	14.2%	/	?	3.9%	3.4%	35.5µM*
Cc1c(NCc2nc3ccccc3[nH]2)c(=O)n(-c2ccccc2)n1C	17.8%	14.2	13.1µM*	21.4%	-11.3%	-1.8%
